Data published in PubChem BioAssay (EPA / NIEHS).
The source made the active and inactive calls. How the source made its calls: active means hit-call score of the fitted dose curve at least 0.9, where 1 is the maximum; inactive means score below 0.9.

Columns and labels:
[1] = ATG_GLI_CIS: Attagene CIS-FACTORIAL HepG2 Assay for human Zinc Finger Protein GLI1 (AID 2282945); conditions: HepG2, Attagene cis-factorial reporter mRNA, GLI element; actives raise or lower the signal
In short: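 HepG2 cells transiently transfected with cis-promoter multiplexed reporter units report endogenous transcription factor activity. After 24 h chemical exposure, reporter mRNA was quantified by RT-PCR, 6-FAM labelling, HpaI digestion and capillary electrophoresis, with bidirectional fitting against DMSO.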

[2] = ATG_ISRE_CIS: Attagene CIS-FACTORIAL HepG2 Assay for human Interferon Regulatory Factor 1 (IRF1) binding to an Interferon-Stimulated Response Element (ISRE) (AID 2282948); conditions: HepG2 ISRE cis-reporter (Attagene), mRNA transcription readout; actives raise or lower the signal
In short: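 Quantitation relies on labelled RT-PCR fragments separated by capillary electrophoresis. Human HepG2 cells bearing cis-promoter reporter constructs were treated 24 h; DMSO served as baseline for bidirectional fitting.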

[3] = ATG_M_32_CIS: Attagene CIS-FACTORIAL HepG2 Assay for M32 Transcription Factor (Internal Marker) (AID 2282949); conditions: HepG2 Attagene cis-factorial M32 reporter, mRNA; actives raise or lower the signal;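 further: background control marker of the multiplexed CIS panel rather than a real target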
In short: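 Fluorescent capillary electrophoresis peaks of HpaI-digested, FAM-labelled RT-PCR reporter products give the signal. Source: transiently transfected human liver HepG2 cells, 24 h after chemical dosing; bidirectional fitting against DMSO.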

[4] = ATG_M_06_CIS: Attagene CIS-FACTORIAL HepG2 Assay for M06 Transcription Factor (Internal Marker) (AID 2282950); conditions: HepG2 Attagene CIS-FACTORIAL M06 internal marker reporter; actives raise or lower the signal
In short: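 Terse: HepG2, transient MRTU transfection (FuGene 6), 24 h dosing; total RNA, oligo(dT) RT, PCR, FAM label, HpaI cut, capillary electrophoresis; bidirectional fit vs DMSO baseline; background-control endpoint.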

[5] = target: Hypoxia-inducible factor 1-alpha (Homo sapiens) (UniProt Q16665); test: ATG_HIF1a_CIS: Attagene CIS-FACTORIAL HepG2 Assay for human Hypoxia Inducible Factor 1 (HIF1A) (AID 2282951); conditions: HepG2 Attagene cis-factorial HIF1a reporter transcription; actives raise or lower the signal
In short: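 Activity is fitted in both directions relative to DMSO. Reporter transcripts are read by RT-PCR, fluorescent primer extension and capillary electrophoresis after 24 h chemical treatment. The cells are HepG2 carrying transiently transfected cis-element-driven reporter units responding to endogenous factors.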

[6] = target: Hepatocyte nuclear factor 6 (Homo sapiens) (UniProt Q9UBC0); test: ATG_HNF6_CIS: Attagene CIS-FACTORIAL HepG2 Assay for human Hepatocyte Nuclear Factor 6 (HNF6) (AID 2282952); conditions: HepG2 Attagene cis-factorial HNF6 reporter transcription; actives raise or lower the signal
In short: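 HepG2 cells transiently transfected with cis-element-driven multiple reporter transcription units, dosed 24 h; reporter mRNA quantified by RT-PCR, FAM primer extension, HpaI digestion and capillary electrophoresis; bidirectional fit versus DMSO baseline.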

[7] = target: Heat shock factor protein 1 (Homo sapiens) (UniProt Q00613); test: ATG_HSE_CIS: Attagene CIS-FACTORIAL HepG2 Assay for human Heat Shock Transcription Factor 1 (HSE) (AID 2282953); conditions: HepG2 HSE cis-reporter, Attagene RNA transcription; actives raise or lower the signal
In short: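 Read-out: fluorescence of reporter-specific RT-PCR fragments separated by capillary electrophoresis. HepG2 carrying transfected cis-element reporter units; 24 h dosing; activity fitted in both directions relative to DMSO baseline.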

[8] = ATG_MRE_CIS: Attagene CIS-FACTORIAL HepG2 Assay for human Metal Responsive Element (MRE) (AID 2282954); conditions: HepG2 MRE cis-reporter transcription, Attagene multiplex; actives raise or lower the signal
In short: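 Step one: transfect HepG2 with cis-regulated reporter units. Step two: dose 24 h. Step three: isolate RNA, RT-PCR, 6-FAM label, HpaI digest, capillary electrophoresis. Fit bidirectionally to DMSO.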

Measured: outcome

Hepatocyte nuclear factor 6 (Homo sapiens), sequence (Q9UBC0 whole entry, looked up): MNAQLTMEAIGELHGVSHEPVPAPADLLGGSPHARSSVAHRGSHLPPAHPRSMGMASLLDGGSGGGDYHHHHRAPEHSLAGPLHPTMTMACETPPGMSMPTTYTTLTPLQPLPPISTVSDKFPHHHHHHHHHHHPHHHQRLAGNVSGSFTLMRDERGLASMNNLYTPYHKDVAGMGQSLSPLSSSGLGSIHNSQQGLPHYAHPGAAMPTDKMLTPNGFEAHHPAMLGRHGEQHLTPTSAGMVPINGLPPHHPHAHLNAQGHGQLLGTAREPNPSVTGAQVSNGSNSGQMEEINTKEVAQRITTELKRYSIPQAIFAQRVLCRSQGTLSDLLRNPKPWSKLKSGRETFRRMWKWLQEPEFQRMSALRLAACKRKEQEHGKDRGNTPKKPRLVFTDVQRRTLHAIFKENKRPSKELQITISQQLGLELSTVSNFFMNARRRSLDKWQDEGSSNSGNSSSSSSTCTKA
Hypoxia-inducible factor 1-alpha (Homo sapiens), sequence (Q16665 whole entry, looked up): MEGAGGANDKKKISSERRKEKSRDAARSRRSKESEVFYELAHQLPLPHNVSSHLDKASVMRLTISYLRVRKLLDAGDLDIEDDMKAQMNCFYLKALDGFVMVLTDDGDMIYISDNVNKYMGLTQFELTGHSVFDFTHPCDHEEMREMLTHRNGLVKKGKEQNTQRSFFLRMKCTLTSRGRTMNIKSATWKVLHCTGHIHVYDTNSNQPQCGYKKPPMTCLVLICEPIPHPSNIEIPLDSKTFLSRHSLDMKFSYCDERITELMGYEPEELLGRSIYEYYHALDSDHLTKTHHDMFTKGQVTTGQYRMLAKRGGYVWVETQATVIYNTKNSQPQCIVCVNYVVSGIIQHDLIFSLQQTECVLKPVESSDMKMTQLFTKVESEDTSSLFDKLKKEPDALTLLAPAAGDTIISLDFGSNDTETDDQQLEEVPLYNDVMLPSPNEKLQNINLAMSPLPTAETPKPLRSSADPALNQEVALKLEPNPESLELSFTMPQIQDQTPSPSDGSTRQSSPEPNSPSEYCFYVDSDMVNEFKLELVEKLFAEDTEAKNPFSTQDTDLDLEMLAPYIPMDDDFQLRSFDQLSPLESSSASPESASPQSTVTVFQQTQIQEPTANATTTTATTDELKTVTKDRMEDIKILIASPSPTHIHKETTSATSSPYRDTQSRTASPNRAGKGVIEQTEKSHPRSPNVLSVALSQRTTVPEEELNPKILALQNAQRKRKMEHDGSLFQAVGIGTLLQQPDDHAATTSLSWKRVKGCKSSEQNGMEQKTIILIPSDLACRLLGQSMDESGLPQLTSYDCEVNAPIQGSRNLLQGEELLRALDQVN
Heat shock factor protein 1 (Homo sapiens), sequence (Q00613 whole entry, looked up, the tested form may be a part): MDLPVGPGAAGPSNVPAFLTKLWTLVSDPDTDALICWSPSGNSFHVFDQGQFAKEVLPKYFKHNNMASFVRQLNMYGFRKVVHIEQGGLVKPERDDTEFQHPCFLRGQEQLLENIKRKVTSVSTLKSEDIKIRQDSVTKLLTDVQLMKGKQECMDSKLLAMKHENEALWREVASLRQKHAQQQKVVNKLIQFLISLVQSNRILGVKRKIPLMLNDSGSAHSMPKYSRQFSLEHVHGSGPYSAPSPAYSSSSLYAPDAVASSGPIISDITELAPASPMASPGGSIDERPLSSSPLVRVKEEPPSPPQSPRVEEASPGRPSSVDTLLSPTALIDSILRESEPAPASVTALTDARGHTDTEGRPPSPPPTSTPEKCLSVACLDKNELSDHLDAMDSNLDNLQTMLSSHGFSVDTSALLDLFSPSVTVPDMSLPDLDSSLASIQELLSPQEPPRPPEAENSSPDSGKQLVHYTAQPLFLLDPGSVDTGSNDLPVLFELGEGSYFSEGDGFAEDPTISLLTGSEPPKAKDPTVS

OCCN1CCOCC1
inactive: all assays above

CCOC(=O)C=Cc1ccccc1
not listed: [7]
inactive: all other assays above

COC(=O)c1cccc(C(=O)OC)c1
inactive: all assays above

CCNC(=S)NCC
inactive: all assays above

CC(=O)Oc1c(C)c(C)c2c(c1C)CC[C@@](C)(CCC[C@H](C)CCC[C@H](C)CCCC(C)C)O2
inactive: all assays above

CCCCCCCC(=O)N(C)C
inactive: all assays above

C=CCCCCCCCCC(=O)OCC
inactive: all assays above

CCCc1ccc(N)cc1
inactive: all assays above

CCC(C)(C)C1CCC(=O)CC1
inactive: all assays above

CCCCCCCCCCCCOCCOS(=O)(=O)O
inactive: all assays above

[O-]/[N+](=N\O)c1ccccc1
inactive: all assays above

CC(C)CCCC(C)(C)O
not listed: [7]
inactive: all other assays above

C[N+](C)(C)CCO
not listed: [5] | [7]
inactive: all other assays above

CC/C=C\CCCCO
inactive: all assays above

O=C(O)c1ccccc1O
inactive: all assays above

C=CC(C)CCCC(C)(C)O (stereo not drawn)
not listed: [7]
inactive: all other assays above

COC(=O)c1ccc(C(=O)OC)cc1
not listed: [7]
inactive: all other assays above

NNC(=O)OCc1ccccc1
inactive: all assays above

C=C(C)C(=O)OCCN(C)C
inactive: all assays above

C=C(C)C(N)=O
inactive: all assays above

O=[N+]([O-])c1cc(N(CCO)CCO)ccc1NCCO
inactive: all assays above

CN(C)C(=O)Nc1ccccc1
inactive: all assays above

CCCCN(CCCC)CCCCCCN(CCCC)CCCC
inactive: all assays above

CC(C)N1C(=O)c2ccccc2C1=O
inactive: all assays above

N#CCCNCCC#N
inactive: all assays above

CCCCCCCCCC(=O)OCC
inactive: all assays above

CC(CO)c1ccccc1 (stereo not drawn)
inactive: all assays above

CCCCCCCCCCCCS
inactive: all assays above

NC(=O)NC(N)=O
inactive: all assays above

CCCCCC1C(=O)CCC1CC(=O)OC (stereo not drawn)
not listed: [7]
inactive: all other assays above

Nc1ccn([C@H]2CC[C@@H](CO)O2)c(=O)n1
not listed: [5]
inactive: all other assays above

CCCCCCCCCOS(=O)(=O)O
inactive: all assays above
